The results in this text go back to PubChem BioAssay (EPA / NIEHS).

Structures are written as SMILES. Results filed as inconclusive are left out. The source made the active and inactive calls. The calls were made as follows: active = hit-call score of the fitted dose curve at least 0.9, where 1 is the maximum; inconclusive = response in the unintended direction; inactive = score below 0.9.

Read-out in this assay: sulfotransferase (SULT2A), SULT2A1 (gene 6822)
Kind of assay: CLD_SULT2A_6hr: CellzDirect (CLD) Gene Expression Assay for sulfotransferase (SULT2A) at 6 hours (AID 2283669).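 Also: hits raise transcript level above the DMSO vehicle baseline.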 As for the experimental part:
CLD_6hr is a cell-based, multiplexed-readout assay that uses hepatocyte, a human liver primary cell, with measurements taken at 6 hours after chemical dosing in a 96-well plate.CLD_SULT2A_6hr is one of 16 assay component(s) measured or calculated from the CLD_6hr assay. It is designed to make measurements of mRNA induction, a form of inducible reporter, as detected with chemiluminescence signals by Quantitative Nuclease Protection Assay (qNPA) technology.Data from the assay component CLD_SULT2A_6hr was analyzed at the endpoint, CLD_SULT2A_6hr, in the positive analysis fitting direction relative to DMSO as the negative control and baseline of activity. Using a type of inducible reporter, gain-of-signal activity can be used to understand changes in the reporter gene as they relate to the gene SULT2A1. Furthermore, this assay endpoint can be referred to as a primary readout. To generalize the intended target to other relatable targets, this assay endpoint is annotated to the transferase intended target family, where subfamily is sulfotransferase.
Human hepatocyte cultures were treated daily for two consecutive days with fresh dosing solutions containing appropriate concentrations of the 320 ToxCast chemicals (chemical identities were blinded to CellzDirect and other ToxCast collaborators), vehicle control (0.2% DMSO), and positive control inducers as summarized in Table 1. Due to the large number of treatment groups and chemicals examined, the ToxCast chemicals were divided into two groups (spanning two independent cultures of hepatocytes from separate donor preparations (Hu778: ToxCast plates 1 and 2; Hu776: ToxCast plates 3 and 4). Each preparation of human hepatocyte cultures was treated with respective vehicle control, medium only control, set of six positive controls/reference chemicals for the five hepatic receptor pathways, and a subset of eight of the ToxCast chemicals (indoxacarb, pyrithiobac-sodium, norflurazon, cyhalofop-butyl, methomyl, thiram, acetochlor, and propiconazole). These replicate data, coupled with internal replicates designed within the blinded ToxCast chemical library, provided additional data to evaluate interindividual differences between hepatocyte preparations and their potential impact on chemical profiles.Cell morphology and integrity were evaluated using phase-contrast microscopy as an indicator of hepatocyte cell health (Tyson & Green, 1987). Cultures for each treatment group (i.e., media, vehicle [0.2% DMSO], positive control inducers [multiple concentrations], and the ToxCast chemicals [multiple concentrations]) were observed and cell morphology was assessed relative to vehicle control cultures at each harvest time point (0, 6, 24, or 48 h). […] Images were evaluated at the conclusion of the study to assess changes in cell integrity and account for the effects of chemical exposure on uncharacteristic changes in concentration-dependent gene expression profiles. The results from these determinations of apparent cytotoxicity were annotated (yes/no) alongside the corresponding qNPA data for reference.At the conclusion of each treatment period, hepatocyte cultures (96-well) were washed with 1 volume of HBSS, lysed by addition of 25 ul ArrayPlate lysis buffer (HTG, Tucson, AZ), and 70 ul/well of Denaturation Oil, denatured by incubation at 95C for 10 min, and frozen at approximately -70C until analysis by nuclease protection assay (qNPA) (Roberts et al., 2007). For qNPA analysis, cell lysates were thawed at 50C for approximately 30 min, qNPA probes were added, and samples were incubated at 95C for 10 min to begin the detection process by denaturing the target RNA, dissociating the duplexes and secondary structure hybridization. At the conclusion of the hybridization period, S1 nuclease reagent was added to each sample to digest all nonprotected nucleotides at 50C for 60-90 min. […]
On to `CCOP(=S)(OCC)Oc1nc(Cl)n(C(C)C)n1`, for which the molecule was called inactive.
In the case of `CNC(=O)Oc1cccc2ccccc12`, the call was inactive.
Consider `CCNP(=S)(OC)O/C(C)=C/C(=O)OC(C)C` (stereo not given), for which the call was inactive.
For the molecule `COc1ccc(-c2ccccc2)cc1NNC(=O)OC(C)C`, the outcome was inactive.
Regarding `CCCN(CC)CC1COC2(CCC(C(C)(C)C)CC2)O1` (stereo not given), the result was inactive.
Consider `Clc1cccc(C(Cl)(Cl)Cl)n1`, for which the outcome was inactive.
Consider `COC(=O)NS(=O)(=O)c1ccc(N)cc1`, for which the call was inactive.
Still for that read-out and setting: for `O=P(O)(O)CCCl` the value was “inactive”; for `CC1(C)CON(Cc2ccccc2Cl)C1=O`, “inactive”; for `Cc1nc(N(C)C)nc(OC(=O)N(C)C)c1C`, “inactive”.
Still for that read-out and setting: for `CO/N=C(/C1=NOCCO1)c1ccccc1Oc1ncnc(Oc2ccccc2Cl)c1F` the value was “inactive”.
Still for that read-out and setting: the entry for `CCOc1cc(C(C)(C)C)ccc1C1COC(c2c(F)cccc2F)=N1` (stereo not given) is “inactive”.
Consider `CCC(C)n1c(=O)[nH]c(C)c(Br)c1=O` (stereo not given), for which the call was inactive.
`COCC(=O)N(c1c(C)cccc1C)C(C)C(=O)OC` (stereo not given): the call was inactive.
Consider `CCCC(=NOCC)C1=C(O)CC(CC(C)SCC)CC1=O` (stereo not given), for which the result was inactive.
Same read-out and setting: for `CS(=O)(=O)c1ccc(C(=O)C2C(=O)CCCC2=O)c([N+](=O)[O-])c1` the value was “inactive”; for `CCN(CC)c1nc(C)cc(OP(=S)(OC)OC)n1`, “inactive”.
Consider `COC(=O)N(C(=O)N1CO[C@@]2(C(=O)OC)Cc3cc(Cl)ccc3C2=N1)c1ccc(OC(F)(F)F)cc1`, for which the result was inactive.
Same read-out and setting: the entry for `CS(=O)(=O)c1cc(C(F)(F)F)ccc1C(=O)c1cnoc1C1CC1` is “inactive”.
On the same count and under the same terms, the entry for `COCc1cnc(C2=NC(C)(C(C)C)C(=O)N2)c(C(=O)O)c1` (stereo not given) is “inactive”; for `CCOc1nc(F)cc2nc(S(=O)(=O)Nc3c(Cl)cccc3Cl)nn12` it is “inactive”; for `Nc1cnn(-c2ccccc2)c(=O)c1Cl` it is “inactive”.
Same read-out and setting: for `O=c1n(Cl)c(=O)n(Cl)c(=O)n1Cl` the value was “inactive”; for `N#Cc1c(Cl)cccc1Cl`, “inactive”; for `C=C(C)CN(CC)c1c([N+](=O)[O-])cc(C(F)(F)F)cc1[N+](=O)[O-]`, “inactive”.
Consider `Cc1cc(C)nc(Nc2ccccc2)n1`, for which the call was inactive.
Turning to `CN=C=S`, the outcome was inactive.
As to `CCCCOCN(C(=O)CCl)c1c(CC)cccc1CC`, the AC50 is 4.32 µM (active).
As for `COCC(C)N(C(=O)CCl)c1c(C)csc1C` (stereo not given), the result was inactive.
Regarding `COC(=O)NC(=S)Nc1ccccc1NC(=S)NC(=O)OC`, the result was inactive.
The same measure, in the same setting: the entry for `Cc1cnc(C2=NC(C)(C(C)C)C(=O)N2)c(C(=O)O)c1` (stereo not given) is “inactive”.
In the case of `O=C(O)c1c(Cl)ccc2cc(Cl)cnc12`, the outcome was inactive.
For `N#Cc1c[nH]cc1-c1cccc2c1OC(F)(F)O2`, the molecule was called inactive.
Regarding `Cc1ccc(N=CN(C)C=Nc2ccc(C)cc2C)c(C)c1`, the molecule was classed as inactive.
With `COC(=O)c1c(C(F)F)nc(C(F)(F)F)c(C2=NCCS2)c1CC(C)C`, the molecule was classed as inactive.
In the case of `COc1cc(Cl)c(OC)cc1Cl`, the result was inactive.
Still for that read-out and setting: for `O=C(Nc1ccccc1-c1ccc(Cl)cc1)c1cccnc1Cl` the value was “inactive”; for `CC1(C)C(C(=O)OC(C#N)c2cccc(Oc3ccccc3)c2)C1(C)C` (stereo not given), “inactive”.
Consider `CCN(CC)C(=O)C(C)Oc1cccc2ccccc12` (stereo not given), for which the outcome was inactive.
The same measure, in the same setting: the entry for `CC(C)NC(=O)N1CC(=O)N(c2cc(Cl)cc(Cl)c2)C1=O` is “inactive”.
